Screening results as filed in PubChem BioAssay.
ATXN2 expr inh = inhibitors of ATXN2 expression. HEK-293 ATXN2-luciferase reporter, luminescence, 24 h. Potency, µM (titrated, usually from 57 µM), for inactives: at the highest dose activity change, negative = inhibition, actives largely listed as inhibitors. 360,000 tested, 0.72% active; note: % is set by controls: 0 for no effect and ±100 for the full control effect; nearly all actives have a fitted effect of over 55% in size
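qHTS (up to 57 uM final) was run with 24 h compound exposure of reporter cells at 37 °C. Each well was multiplexed: SteadyGlo luminescence measured ATXN2-luciferase expression after a fluorogenic Gly-Phe-AFC viability readout (25 uM final).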
HepG2 viability = counter-screen for TGF-b inhibitors: cytotoxicity in HepG2 cells | 410,000 tested, 0.76% active | Potency, µM (series often up to 46.1 µM), for the others: at the highest dose activity change, negative = cytotoxicity, hits mostly cytotoxic | HepG2 CAGA-GFP viability, ATP luminescence, 18 h
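HepG2 CAGA-GFP cells (1000/well, DMEM with 1% FBS) received compound, then TGF-beta at 500 pg/mL final, and were incubated 18 hours at 37 degrees C. Viability was read by CellTiter-Glo luminescence. Media-only wells were set as complete cell-killing and DMSO as no toxicity.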
ATXN viability = cell viability loss in ATXN counter-screen; S2 cells (HEK-293 line with an ATXN2-luciferase reporter) viability, CellTiter-Fluor protease fluorescence, 24 h; Potency, µM (doses to about 56.7 µM), actives largely listed as cytotoxic; 400,000 tested, 0.49% active; note: nearly all actives have a fitted effect of over 40% in size
TGFb SMAD3 inh = blocks TGF-b signaling. HepG2 CAGA-GFP TGF-b/SMAD3 reporter, GFP fluorescence, 18 h; TGF-beta stimulated, 500 pg/mL final. Potency, µM (top dose mostly 46.1 µM), without a hit: at the highest dose activity, negative = inhibition, most hits filed as inhibitors. 410,000 tested, 1.2% active. AID 588855; note: % is set by controls: 0 for no effect and ±100 for the full control effect; nearly all actives have a fitted effect of over 65% in size
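First, reporter cells (HEPG2 CAGA-GFP) rested 2 h at 37 degrees C. Next, compounds were pinned in and TGF-beta added to 500 pg/mL final. After 18 h, GFP was imaged per cell and summed per well.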
Nrf2 block = inhibitors of Nrf2 signaling; A549 ARE-Fluc reporter, luciferase luminescence, 18-24 h; Potency, µM (titrated, usually from 46 µM), for the others: at the highest dose activity change, negative = inhibition, actives largely listed as inhibitors; 360,000 tested, 2.1% active; note: % is set by controls: 0 for no effect and ±100 for the full control effect; nearly all actives have a fitted effect of over 60% in size
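Nrf2 activity is the BugLite luminescence, read 15 min after reagent at room temperature, following CellTiter-Fluor cytotoxicity readout (30 min, 37C). Compound titrations were applied for 18-24 h to 5000 A549 ARE_Fluc cells/well in 5% FBS OPTI-MEM.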
A549 viability = counter-screen for Nrf2 inhibitors: cytotoxicity in A549 cells | 390,000 tested, 0.16% active | AID 504648 | A549 ARE-Fluc cells, CellTiter-Fluor viability, 18-24 h | Potency, µM (series often up to 46 µM), for the others: at the highest dose activity change, negative = cytotoxicity, most hits filed as inhibitors; note: % is set by controls: 0 for no effect and ±100 for the full control effect
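A549 ARE-Fluc cells in 5% FBS OPTI-MEM, 5000 cells/well, rested 2 h then exposed to compounds in concentration-response for 18-24 h at 37 °C. Viability by CellTiter-Fluor fluorescence (Ex 405/Em 525) after 30 min; luciferase luminescence (BugLite, 15 min, RT) read afterwards.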
* = called active by the depositor; i = inactive; ? = inconclusive; . = no result shown. Hits are enriched below; roughly 3.8% of the tested compounds scored in any of these assays. Calls come from the whole dose curve; as a rule, active = well fitted curve in the direction sought with a large enough effect; inconclusive = small, poorly fitted or top-dose-only effect, or another doubt; inactive = no such curve, though single readings can be large; an effect the other way counts as inactive or inconclusive. Potency is the fitted concentration of half-maximal effect.

SMILES	ATXN2 expr inh	HepG2 viability	ATXN viability	TGFb SMAD3 inh	Nrf2 block	A549 viability
CCC(C)(C)NC(=O)c1ccc(S(=O)(=O)N2CCCCCC2)cc1	-13%	-12%	i	-1%	8%	5%
COc1ccc(-c2nc(SCCOc3ccccc3Cl)n3[nH]c(=O)cc3n2)cc1	-7%	-21%	i	?	?	2%
COc1cc(NC(=O)c2cc3nc(-c4ccc(C)cc4)cc(C(F)(F)F)n3n2)cc(OC)c1OC	0%	-3%	i	15%	-13%	5%
CNc1cc(C)c(C#N)c2nc3ccccc3n12	-29%	-4%	.	1%	-17%	4%
CC(C)(Sc1cc(C(C)(C)C)c(O)c(C(C)(C)C)c1)Sc1cc(C(C)(C)C)c(O)c(C(C)(C)C)c1	-7%	1%	i	-3%	-1%	1%
COc1ccc(C)cc1NC(=O)NNC(=O)C(C)Oc1ccc(F)cc1Cl (stereo not drawn)	-25%	-13%	i	-28%	?	-1%
COc1ccc(-c2nc(Cn3c(SCc4cccc(C(F)(F)F)c4)nc4cccnc43)c(C)o2)cc1OC	.	-28%	.	?	23µM*	-19%
CCCC1=Nc2cc(C(=O)NCCCOC(C)C)ccc2Sc2ccccc21	-15%	5%	i	-29%	8.2µM*	?
CSc1nn(Cc2ccc(Br)cc2)c(N(C(C)=O)C(C)=O)c1S(=O)(=O)c1ccccc1	?	11µM*	.	?	?	-19%
Cc1nn(-c2ccccc2)c(C)c1/C=N/NC(=O)CSc1nc2ccccc2c(=O)n1-c1ccc(Br)cc1	?	-41%	.	?	26µM*	18µM*
O=C(Nc1ccc(S(=O)(=O)Nc2ncccn2)cc1)C1COc2ccccc2O1 (stereo not drawn)	20%	6%	i	17%	?	1%
CCCCOc1cccc(C(=O)N(Cc2ccc(C)o2)c2ccccn2)c1	-18%	-25%	?	?	15µM*	-23%
CCC(C)c1ccc(NC(=S)NC2CCN(Cc3ccccc3)CC2)cc1 (stereo not drawn)	?	14µM*	?	10µM*	-18%	-23%
CC(=O)c1cccc(NS(=O)(=O)c2c(C)noc2C)c1	3%	-14%	i	-18%	-7%	-5%
COC(=O)c1cn(NC(=O)c2cc([N+](=O)[O-])ccc2F)c(=O)c2ccccc12	1.1µM*	-6%	i	-18%	5.2µM*	-16%
COc1ccccc1Cc1c(-c2cccc(Cl)c2)nc2ccc(C)cn12	0%	-45%	.	13µM*	.	.
O=C(NCC(=O)N1CCN(S(=O)(=O)c2c(F)cccc2F)CC1)c1ccccc1F	2%	7%	?	3%	0%	-3%
CN(C)CC=CC(=O)Nc1cc2c(Nc3ccc(F)c(Cl)c3)ncnc2cc1O[C@H]1CCOC1	27µM*	.	.	.	.	.
COc1ccc(C(=O)/C=C/Nc2ccc(S(=O)(=O)Nc3cc(OC)nc(OC)n3)cc2)c(OC)c1	-3%	-1%	.	13%	-24%	-9%
C=CS(=O)(=O)c1c2cc(OC)ccc2nc2ccc(OC)cc12	?	14µM*	.	?	-28%	13%
CC(=NNC(=O)c1cccc(S(=O)(=O)N2CCOCC2)c1)c1ccc(Cl)cc1	-1%	-1%	i	0%	?	2%
CC(C)(C)n1ncc2c(=O)n(Cc3ccc(F)cc3Cl)cnc21	.	-38%	.	-6%	.	.
O=C(c1cccc(S(=O)(=O)N2CCCC2)c1)c1cccc(S(=O)(=O)N2CCCC2)c1	-30%	-28%	i	-23%	8.2µM*	-15%
CCCCCCCn1c(=N)n(CC(O)c2ccco2)c2ccccc21 (stereo not drawn)	?	22µM*	i	?	1%	-5%
COc1ccc(/C=C2/CCc3ccccc3C2=O)cc1OC	9%	-30%	?	-29%	23µM*	-9%
SMILES	ATXN2 expr inh	HepG2 viability	ATXN viability	TGFb SMAD3 inh	Nrf2 block	A549 viability
COC(=O)N1CCCc2cc(S(=O)(=O)NCc3ccccc3)ccc21	-2%	-24%	i	9%	23µM*	-8%
O=C(NCCc1csc(-c2ccc(C(F)(F)F)cc2)n1)c1ccccc1Cl	.	-28%	.	0%	.	0%
O=C(c1ccc2n[nH]nc2c1)N1CCN(c2ccc(C(F)(F)F)cn2)CC1	?	4%	i	3%	15µM*	-12%
O=C(Cc1csc(-c2ccc(F)cc2)n1)Nc1cccc(S(=O)(=O)NC2=NCCC2)c1	-22%	4%	i	11%	?	-18%
O=C1NC[C@H](Cc2ccccc2)N(C[C@H]2CCCN2C[C@H](Cc2ccccc2)N2C[C@H](Cc3ccccc3)N(CC3CCCCC3)C(=O)C2=O)C1=O	?	7.1µM*	18µM*	?	?	?
CCC(=O)Nc1nc2ccccc2n1Cc1ccc(Cl)cc1	.	-3%	?	?	21µM*	-7%
Cc1ccc(C(=O)NCC(c2cccs2)S(=O)(=O)c2cccs2)cc1 (stereo not drawn)	?	-24%	20µM*	?	.	0%
CS(=O)(=O)c1ccccc1-c1nnc(NC(=O)c2ccc3ncsc3c2)o1	6%	8%	i	5%	-3%	-4%
Ic1ccc(Nc2nc(NCCN3CCOCC3)nc(N3CCOCC3)n2)cc1	.	-52%	.	6%	.	.
CCc1ccc(NC(=O)CCCc2nnc3n(C(C)CC)c(=O)c4sccc4n23)cc1 (stereo not drawn)	.	-18%	.	?	-10%	-2%
CCN(CC)CCC(=O)Nc1cccc2c1C(=O)c1ccccc1C2=O	?	-82%	i	?	16µM*	21µM*
COc1ccc(CNC(=S)Nc2ccc(OC)cc2)cc1	11%	-4%	i	25%	-12%	6%
O=C(NNC(=S)NC1CCCCC1)c1sc2ccccc2c1Cl	7%	-50%	i	?	?	0%
O=C1c2ccccc2C(=O)c2c1cccc2N1CCCC1	10%	-59%	?	?	7%	?
CCOCCCN(C)C1CCN(C(=O)c2oc3ccccc3c2NC(=O)c2ccc(F)cc2)CC1	-2%	-6%	?	5%	?	0%
O=C(N[C@@H]1C/C=C\C[C@@H](CC(=O)N(CCO)Cc2ccccc2)C(=O)NC[C@H](c2ccccc2)OC1=O)OCC1c2ccccc2-c2ccccc21	?	-60%	?	?	?	-16%
Cc1ccc(-c2c(C(=O)NCCc3ccc(Cl)cc3)oc(=O)c3ccccc23)cc1	-38%	-2%	i	11µM*	-4%	15%
